Bioassay records as filed in PubChem BioAssay.
AmpC inh det – blocks E. coli AmpC beta-lactamase in presence of detergent | 71,000 compounds, 0.09% hits | purified AmpC, nitrocefin hydrolysis with detergent | Potency, µM (top dose mostly 28.7 µM), inactives show at the highest dose activity change, negative = inhibition | P00811; active means well fitted curve in the direction sought with a large enough effect; inconclusive means small, poorly fitted or top-dose-only effect; further: on the % scale 0 is the no-effect control and ±100 the full control effect
Target sequence (P00811 whole entry, looked up): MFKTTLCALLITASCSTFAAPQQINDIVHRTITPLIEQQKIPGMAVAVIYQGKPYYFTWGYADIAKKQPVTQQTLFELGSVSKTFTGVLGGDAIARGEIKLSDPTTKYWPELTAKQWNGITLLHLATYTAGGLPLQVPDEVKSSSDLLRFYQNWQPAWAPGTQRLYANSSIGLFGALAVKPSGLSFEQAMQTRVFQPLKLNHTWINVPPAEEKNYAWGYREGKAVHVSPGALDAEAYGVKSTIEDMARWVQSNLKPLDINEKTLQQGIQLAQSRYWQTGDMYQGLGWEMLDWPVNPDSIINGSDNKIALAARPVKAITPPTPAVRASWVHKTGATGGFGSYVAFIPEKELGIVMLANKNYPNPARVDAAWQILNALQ
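E. coli AmpC (5.3 nM) in 20 mM phosphate pH 7.0 with 0.01% Triton X-100, preincubated 15 min RT with compound; nitrocefin (2 uL of 800 uM stock) hydrolysis followed by 480 nm absorbance every 20 s over 4 min.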
LT uptake inh – blocks cellular internalization of anthrax lethal toxin. Cells, anthrax lethal toxin internalization, FRET ratio (460/530). Potency, µM (highest dose often 40 µM), for the others: at the highest dose activity change, negative = inhibition, most hits filed as inhibitors. 70,000 compounds, 0.67% hits. AID 912; further: on the % scale 0 is the no-effect control and ±100 the full control effect; nearly all actives have a fitted effect of over 50% in size
SmPrx2 inh – inhibitors of Schistosoma mansoni peroxiredoxin 2; S. mansoni Prx2 activity coupled to TGR/GSH (TGR is thioredoxin glutathione reductase), NADPH fluorescence loss, qHTS; Potency, µM; 65,000 compounds, 0.07% hits
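Purified S. mansoni TGR and Prx2 in pH 7.4 phosphate buffer with EDTA and Tween-20 were preincubated with compounds for 15 min. Further NADPH/GSH was added, then a 2.5 mM H2O2 aliquot initiated turnover, followed kinetically by NADPH fluorescence.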
AmpC inh no det – AmpC beta-lactamase inhibition, detergent-free assay. P00811. AmpC nitrocefin hydrolysis, absorbance 480 nm, no detergent. Potency, µM (series often up to 28.7 µM), without a hit: top-dose activity change, negative = inhibition. 71,000 compounds, 1.8% hits. AID 585; further: % of control where 0% means no effect
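AmpC in 20 mM phosphate buffer pH 7.0 was preincubated 15 min at room temperature with compounds. Nitrocefin (800 uM stock) was then added and hydrolysis followed at 480 nm every 20 s for 4 min.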
Numbers without * were called inactive; u = inconclusive; x = not tested or not shown; [ ] = another dose, or the depositor's remark. Hits are enriched below; roughly 2.4% of the tested compounds scored in any of these assays. Unless noted, the call rests on the fitted dose curve. Potency means the concentration at half of the fitted maximal effect.

SMILES	AmpC inh det	LT uptake inh	SmPrx2 inh	AmpC inh no det
O=C(Oc1cc2oc(=O)c3c(c2cc1Cl)CCCC3)c1ccco1	7%	u	19*	-7%
CCCCN(C)C(=O)c1ccc(CS(=O)(=O)c2ccccc2C)o1	12%	-7%	>57	4µM*[single pt active]
CCOC(=O)N1CCN(C(=O)c2ccccc2-c2ccccc2)CC1	-2%	u	>57	43%
COc1ccc(-c2cc(C(F)(F)F)nc(N3CCN(c4ccccc4)CC3)n2)cc1OC	18%	14%	>57	0%
CCS(=O)(=O)N1CCC(C(=O)OCC(=O)c2ccc(Br)cc2)CC1	1%	5%	>57	18%
CCN(CC)CCNC(=O)c1cc2c(-c3ccc(Cl)cc3)nn(C)c2s1	5%	10µM*	>57	4µM*[single pt active]
CC(C)(C)c1cnnn1-c1ccc(-c2csc(N)n2)cc1	2%	8%	>57	0%
O=C(NCc1ccccc1)c1c[nH]c2ccc(S(=O)(=O)Nc3ccc4c(c3)OCCO4)cc2c1=O	-2%	-6%	>57	10µM*
CC(=O)c1cccc(NC2c3ccccc3C(=O)N2Cc2ccc3c(c2)OCO3)c1 (stereo not drawn)	13%	-18%	>57	4µM*[single pt active]
COc1ccc(C2=NOC(C(=O)Nc3ccc(C)cc3)C2)cc1OC (stereo not drawn)	-3%	3%	>57	48%
O=C1N[C@@]2(CN3CCC2CC3)C(=O)N1CN(Cc1ccccc1)c1ccccc1	-2%[5.75 µM]	u	>57	2%[5.75 µM]
CC1=CC(=O)NP(=O)(Oc2ccc3ccccc3c2)N1 (stereo not drawn)	5%	u	0.57*	-13%
COc1ccccc1NC(=O)N1CCN(c2ccccn2)CC1	13%	6%	>57	4µM*[single pt active]
CC1(C)OC(C(=O)NC2CCCCC2)C(C(=O)NC2CCCCC2)O1 (stereo not drawn)	-4%	-6%	>57	43%
COc1cc(C2CC(=O)N3CN(Cc4ccco4)CSC3=C2C#N)ccc1OCc1ccccc1 (stereo not drawn)	9%	u	>57	4µM*[single pt active]
CCOc1ccc(-c2n[nH]c(C)c2Oc2ccccc2OC)c(O)c1	-4%	-31%	>57	-7%
COC(=O)c1cn(NC(=O)CC2CCCCC2)c(=O)c2ccccc12	1%	-11%	>57	7%
O=C(Cn1ncc2c(=O)oc3ccccc3c21)N1CCC(N2CCCCC2)CC1	10%	-13%	>57	3.2µM*[single pt active]
CCOc1ccc2[nH]c(C)c(CN(C)C)c(=O)c2c1	-3%	u	x	-3%
Cc1cc(C)nc(NC(=O)NS(=O)(=O)N2CCCCCC2)n1	1%	3%	>57	3%
CCCC1(C(=O)OCC)NC(c2ccc(N(C)C)cc2)C2C(=O)N(c3ccc(F)cc3)C(=O)C21 (stereo not drawn)	-1%	-20%	>57	72%
COc1cc(C)c(S(=O)(=O)NCc2ccc3c(c2)OCO3)cc1C	11%	u	>57	3.2µM*[single pt active]
Cc1noc(C)c1COc1cccc(C(=O)OCC(=O)N2CC(=O)Nc3ccccc32)c1	10%	u	>57	38%
Oc1ccc(Br)cc1/C=N/n1cnc2ccccc21	0%	-31%	>57	16µM*[single pt active]
COc1ccc(OC)c(C2CC(=O)c3c([nH]c(C(=O)OC(C)C)c3C)C2)c1 (stereo not drawn)	11%	u	>57	2.5µM*[single pt active]
SMILES	AmpC inh det	LT uptake inh	SmPrx2 inh	AmpC inh no det
Fc1ccc(-c2cc3nc(-c4ccccc4)cc(N4CCN(CCN5CCOCC5)CC4)n3n2)cc1	-5%	u	>57	144%
COc1cccc(C2CC(=O)N3CN(c4cccc(Cl)c4C)CSC3=C2C#N)c1OC (stereo not drawn)	13%	u	x	4µM*[single pt active]
CCCCC(=O)Nc1cc(N(C)C)nc2ccccc12	-2%	-3%	>57	8%
Cc1ccc(C)c(NC(=O)CCN2CCOCC2)c1	-2%	6%	>57	0%
O=C(CNC(=O)c1cccs1)OCC(=O)c1cccs1	10%	1%	>57	-11%
O=C(NCc1ccc2c(c1)OCO2)c1cccc(C(=O)NCc2ccc3c(c2)OCO3)c1	0%	u	x	u
Cn1c(=O)oc2cc(S(=O)(=O)N3CCC(C(=O)NCC4COc5ccccc5O4)CC3)ccc21 (stereo not drawn)	12%	-12%	>57	4µM*[single pt active]
C/C(=N\O)c1ccc2c3c([nH]c2c1)CCCC3	4%	10µM*	x	-9%
Cc1nc(C)c(-c2csc(NCc3ccco3)n2)s1	1%	-2%	>57	8%
CC1CCCCC1NC(=O)CC1Oc2ccccc2NC1=O (stereo not drawn)	15%	-8%	>57	4µM*[single pt active]
CC(=O)c1ccc(OCCCC(=O)NCC(c2ccco2)N(C)C)cc1 (stereo not drawn)	-2%	9%	>57	14%
